Data published in PubChem BioAssay (Tox21).
Values joined by “and” are separate entries in the source; they are usually repeats but may differ in a detail not shown here. Equal values may be shown once. Inconclusive results are not listed. Where a call stands in place of a potency, no number is given. The source holds several records for some structures; these can differ, active in one and inactive in another. Active and inactive are the calls of the source. Unless noted, calls follow the shape of the dose curve; as a rule, active = well fitted curve in the direction sought with a large enough effect in the repeat runs; inconclusive = weak or mixed curves; inactive = no such curve, though single readings can be large; an effect the other way counts as inactive or inconclusive.

Key:
[1] = qHTS assay for small molecules that induce genotoxicity in human embryonic kidney cells expressing luciferase-tagged ATAD5 (AID 651632); also: nearly all actives have a fitted effect of over 15% in size
In short: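 HEK293T cells carrying a luciferase reporter tagged to ATAD5 were exposed to compound or DMSO vehicle for 16 hr at 37C, 5% CO2. Amplite was added, and after 30 min at room temperature luciferase activity was read as a marker of ATAD5 induction.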

[2] = qHTS assay for small molecule agonists of the p53 signaling pathway - cell viability (AID 651633; calls by dose curve;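 also: p53RE-bla HCT reporter cells with a stable beta-lactamase p53 reporter; series mostly up to about 83 µM; nearly all actives have a fitted effect of over 30% in size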)
In short: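 Viability counter-read: CellTiter-Glo luminescence (30 min, room temperature) in the same p53RE-bla plates. These plates had been exposed to compounds for 16 h at 37 C.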

[3] = qHTS assay for small molecules that induce genotoxicity in human embryonic kidney cells expressing luciferase-tagged ATAD5 - cell viability (AID 651634; calls by dose curve; also: nearly all actives have a fitted effect of over 25% in size)
In short: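 HEK293T cells expressing luciferase-tagged ATAD5 were exposed to compound or DMSO for 15.5 hr at 37C, 5% CO2. Viability was then read as live-cell protease activity by CellTiter-Fluor fluorescence after 30 min at 37C.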

[4] = qHTS assay for small molecule disruptors of the mitochondrial membrane potential - cell viability (AID 720634; calls by dose curve; also: nearly all actives have a fitted effect of over 20% in size; also: potency is read from the fitted curve at half-maximal effect)
In short: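 HepG2 cells seeded overnight at 37 C, then exposed to compound or DMSO for 1 hr at 37 C, 5% CO2. m-MPI dye added, then CellTiter-Glo for 30 min at room temperature; viability read as ATP luminescence.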

[5] = qHTS assay to test for compound auto fluorescence at 590 nm (red) in HepG2 cells (AID 720674)
In short: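 We screened compounds on adherent HepG2 cells, incubating them for an hour at 37 C in 5% CO2 before reading emission at 590 nm under 540 nm excitation; values reflect equivalence to Rose Bengal sodium fluorescence.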

[6] = qHTS assay to test for compound auto fluorescence at 535 nm (green) in HepG2 cells (AID 720675)
[7] = qHTS assay to test for compound auto fluorescence at 590 nm (red) in HEK293 cells (AID 720679)
In short: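 Plates of HEK293 cells (10% dialyzed FBS) are treated with 23 nL compound or DMSO vehicle after a 4-5 hr attachment period, incubated overnight at 37C, and read for red fluorescence at 540/590nm.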

[8] = qHTS assay for small molecule disruptors of the mitochondrial membrane potential (AID 720635); also: potency is read from the fitted curve at half-maximal effect
In short: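 Mitochondrial membrane potential tracked with Mito-MPS dye, red aggregates (ex 540/em 590 nm) against green monomers (ex 490/em 535 nm). Compound treatment 1 hr at 37C, dye 30 min in HepG2.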

[9] = qHTS assay to test for compound auto fluorescence at 460 nm (blue) in HEK293 cells (AID 720678)
In short: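 After cell attachment (4-5 hr, 37C), compounds were pinned onto HEK293 monolayers in 10% dialyzed FBS medium. The blue channel (405/460 nm) was read following overnight culture. Equivalency was calculated against triamterene.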

| SMILES | Potency [1] | outcome [2] | Potency [3] | Potency [4] | outcome [5] | outcome [6] | outcome [7] | Potency [8] | outcome [9] |
| --- | --- | --- | --- | --- | --- | --- | --- | --- | --- |
| OC1CCCCC1c1ccccc1 (stereo not drawn) | inactive | inactive | inactive | inactive | inactive | inactive | inactive | – | – |
| O=c1cc(-c2ccccc2)oc2ccccc12 | – | – | inactive | – | inactive | inactive | inactive | 48.6 µM (active) and 15.4 µM (active) | inactive |
| CC/C=C\CC/C=C/CO | – | inactive | inactive | inactive | inactive | inactive | inactive | – | – |
| CC(C)(O)C(=O)c1ccccc1 | – | inactive | inactive | inactive | inactive | inactive | inactive | inactive | – |
| CO[C@]12C[C@@H](COC(=O)c3cncc(Br)c3)CN(C)[C@@H]1Cc1cn(C)c3cccc2c13 | inactive | – | – | inactive | inactive | inactive | inactive | inactive | – |
| CCCCCCCCCCCCCCCCC | – | – | inactive | inactive | inactive | inactive | inactive | inactive | – |
| C[C@H](NC(CCc1ccccc1)C(=O)O)C(=O)N1CCC[C@H]1C(=O)O (stereo partly drawn) | inactive | – | inactive | inactive | inactive | inactive | inactive | inactive | inactive |
| CC(=O)OCC(CCn1cnc2cnc(N)nc21)COC(C)=O | inactive | – | inactive | inactive | inactive | inactive | inactive | inactive | – |
| O=C(O)CNC(=O)c1ccc([N+](=O)[O-])cc1 | – | inactive | inactive | inactive | inactive | inactive | inactive | inactive | – |
| NCCc1cnc[nH]1 | – | inactive | inactive | inactive | inactive | inactive | inactive | – | inactive |
| COCCc1ccc(OCC(O)CNC(C)C)cc1 (stereo not drawn) | – | inactive | inactive | inactive | inactive | inactive | inactive | inactive | inactive |
| CCCCOCCOCCOCCCC | – | – | inactive | inactive | inactive | inactive | inactive | inactive | inactive |
| CC(C)(C)c1ccc(O)c(O)c1 | – | inactive | inactive | inactive | inactive | inactive | inactive | 15.9 µM (active) and 13.7 µM (active) | inactive |
| CCOC(=O)c1c(C)n(C)c2ccc(O)cc12 | – | – | inactive | inactive | inactive | inactive | inactive | 7.84 µM (active) | inactive |
| CCCCOCCOCCOCc1cc2c(cc1CCC)OCO2 | – | – | inactive | inactive and 17.4 µM (active) | inactive | inactive | inactive | 55.1 µM (active) | inactive |
| O=C1CCCN1C1CCCCC1 | inactive | – | inactive | inactive | inactive | inactive | inactive | – | – |
| Cc1nc2c([nH]1)c(=O)n(C)c(=O)n2Cc1ccco1 | – | – | inactive | inactive | inactive | inactive | inactive | inactive | inactive |
| COC(=O)C1=C(C)NC(C)=C(C(=O)OC)C1c1ccccc1[N+](=O)[O-] | inactive | inactive | – | inactive | inactive | inactive | inactive | inactive and 61.2 µM (active) | inactive |
| CC(=O)OC/C=C(\C)CC/C=C(\C)CCC=C(C)C | inactive | – | inactive | inactive | inactive | inactive | inactive | inactive | inactive |
| Cc1ccc(C#N)cc1 | inactive | – | inactive | inactive | inactive | inactive | inactive | – | inactive |
| C=C1CC[C@H]2C[C@@H]1C2(C)C | – | – | inactive | – | inactive | inactive | inactive | – | inactive |

| SMILES | Potency [1] | outcome [2] | Potency [3] | Potency [4] | outcome [5] | outcome [6] | outcome [7] | Potency [8] | outcome [9] |
| --- | --- | --- | --- | --- | --- | --- | --- | --- | --- |
| CN(C)CCCN1c2ccccc2CCc2ccc(Cl)cc21 | – | – | inactive | inactive | inactive | inactive | inactive | – | – |
| CCOC(=O)CC(C)=O | – | – | inactive | inactive | inactive | inactive | inactive | – | – |
| CCCCCSCCCCC | – | inactive | inactive | inactive | inactive | inactive | inactive | inactive | inactive |
| CC(C)(c1ccc(O)cc1)c1ccc(O)cc1 | inactive | – | inactive | inactive | inactive | inactive | inactive | 6.78 µM (active) and 5.54 µM (active) | inactive |
| COC(=O)CC(C)=O | inactive | – | inactive | inactive | inactive | inactive | inactive | inactive | inactive |
| CCc1ccc(O)c(OC)c1 | – | inactive | inactive | inactive | inactive | inactive | inactive | – | inactive |
| COC(=O)CCSCCC(=O)OC | – | – | inactive | inactive | inactive | inactive | inactive | inactive | inactive |
| NC(CSCC(=O)O)C(=O)O (stereo not drawn) | inactive | – | inactive | inactive | inactive | inactive | inactive | – | inactive |
| CCN1CCC[C@H]1CNC(=O)c1cc(S(N)(=O)=O)ccc1OC | inactive | – | inactive | inactive | inactive | inactive | inactive | inactive | inactive |
| CC(C)=CCCC(C)CC(=O)O (stereo not drawn) | – | inactive | inactive | inactive | inactive | inactive | inactive | inactive | inactive |
| C/C=C(\C)C#N | – | – | inactive | inactive | inactive | inactive | inactive | – | inactive |
| CC(C)NC(=O)NC(C)C | – | inactive | inactive | inactive | inactive | inactive | inactive | – | inactive |
| CCCC(=O)O[C@]1(C(=O)CO)CC[C@H]2[C@@H]3CCC4=CC(=O)CC[C@]4(C)[C@H]3[C@@H](O)C[C@@]21C | – | – | inactive | inactive | inactive | inactive | inactive | – | – |
| C[N+](C)(C)CC(O)CC(=O)[O-] (stereo not drawn) | – | inactive | inactive | inactive | inactive | inactive | inactive | inactive | inactive |
| CC(=O)N(CC(O)CO)c1c(I)c(C(=O)NCCO)c(I)c(C(=O)NCC(O)CO)c1I (stereo not drawn) | inactive | – | inactive | inactive | inactive | inactive | inactive | inactive | inactive |
| FC1(F)C(F)(F)C(F)(F)C2(F)C(F)(F)C(F)(F)C(F)(F)C(F)(F)C2(F)C1(F)F (stereo not drawn) | inactive | – | inactive | inactive | inactive | inactive | inactive | inactive | inactive |
| COC(=O)c1cc(C(=O)OC)cc(S(=O)(=O)O)c1 | inactive | – | inactive | inactive | inactive | inactive | inactive | inactive | inactive |
| O=C1OC(=O)C2CCCCC12 (stereo not drawn) | – | inactive | inactive | inactive | inactive | inactive | inactive | inactive | inactive |
| COCCCOCCCOC | – | – | inactive | inactive | inactive | inactive | inactive | inactive | inactive |
| CC(C)(C)c1nnc(NS(=O)(=O)c2ccccc2)s1 | – | inactive | inactive | inactive | inactive | inactive | inactive | – | inactive |
